Measurements reported in PubChem BioAssay (NCATS).
Results filed as inconclusive are left out. Activity calls are given as the source filed them. Calls follow the shape of the dose curve; as a rule, active = well fitted cell-killing curve with a large enough effect; inconclusive = small, poorly fitted or top-dose-only effect, or effect the other way; inactive = flat fitted curve, though single readings scatter.

Key:
Assay in all cases: Primary qHTS to identify gynecologic anti-cancer compounds using libraries of approved drugs and bioactive compounds (AID 1345084); also: nearly all actives have a fitted effect of over 55% in size
[1] = test system: C33A; settings: Gynecologic cancer cell panel viability, ATPlite luminescence, 48 h; series mostly up to 57.5 µM
Procedure, shortened: (§1)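 Measured: luminescence after ATPlite addition (15 min, RT). Exposure: 48 h, 37 C, 5% CO2.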

[2] = test system: CAOV3; settings: Gynecologic cancer cell panel viability, ATPlite luminescence, 48 h; series mostly up to 57.5 µM
Procedure, shortened: as §1

[3] = test system: CASKI; settings: Gynecologic cancer cell panel viability, ATPlite luminescence, 48 h; series mostly up to 57.5 µM
Procedure, shortened: as §1

[4] = test system: Es-2; settings: Gynecologic cancer cell panel viability, ATPlite luminescence, 48 h; series mostly up to 57.5 µM
Procedure, shortened: as §1

[5] = test system: HeLa; settings: Gynecologic cancer cell panel viability, ATPlite luminescence, 48 h; series mostly up to 57.5 µM
Procedure, shortened: as §1

[6] = test system: Hek293T; settings: Gynecologic cancer cell panel viability, ATPlite luminescence, 48 h, control line for the selectivity index; series mostly up to 57.5 µM
Procedure, shortened: as §1
% is scaled to controls: 0 for no effect and ±100 for the full control effect.

O=C(O)[C@H]1CCCC[C@H]1C(=O)N1CCc2ccccc2[C@H]1CN1C(=O)c2ccccc2C1=O
inactive: Potency [1] | Potency [2] | Potency [3] | Potency [4] | Potency [5] | Potency [6]

O=C(NCC(=O)N1CC[C@H](NC2CCC(O)(c3ccc(-c4ncccn4)cn3)CC2)C1)c1cccc(C(F)(F)F)c1 (some centres not stated)
inactive: Potency [1] | Potency [2] | Potency [3] | Potency [4] | Potency [5] | Potency [6]

C/C=C/C=C/C(CC(=O)O)Nc1ccc(C=O)cc1 (configuration not stated)
inactive: Potency [1] | Potency [2] | Potency [3] | Potency [4] | Potency [5] | Potency [6]

CO[C@H]1C=C2C(CC[C@H](O[C@@H]3O[C@H](CO)[C@@H](O)[C@@H](O)[C@H]3O)C2(C)C)[C@]2(C)CC[C@]3(C)C([C@H](C)C(O)C(C=C(C)C)O[C@@H]4O[C@H](CO)[C@@H](O)[C@@H](O)[C@H]4O)CC[C@@]3(C)C12 (some centres not stated)
inactive: activity change, negative = cytotoxicity [1] -3.11% [at 11.6 µM] | activity change, negative = cytotoxicity [2] 7.91% [at 11.6 µM] | activity change, negative = cytotoxicity [3] -4.92% [at 11.6 µM] | activity change, negative = cytotoxicity [4] 2.74% [at 11.6 µM] | activity change, negative = cytotoxicity [5] 0.609% [at 11.6 µM] | activity change, negative = cytotoxicity [6] 12.3% [at 11.6 µM]

OCc1ccccc1O[C@@H]1O[C@H](CO)[C@@H](O)[C@H](O)[C@H]1O
inactive: Potency [1] | Potency [2] | Potency [3] | Potency [4] | Potency [5] | Potency [6]

OC[C@H]1O[C@@H](Oc2cc(O)cc(-c3cc4ccc(O)cc4o3)c2)[C@H](O)[C@@H](O)[C@@H]1O
inactive: Potency [1] | Potency [2] | Potency [3] | Potency [4] | Potency [5] | Potency [6]

C=CC1(C)C=C2C(O)CC3C(C)(C(=O)O)CCCC3(C)C2CC1 (configuration not stated)
inactive: Potency [1] | Potency [2] | Potency [3] | Potency [4] | Potency [5] | Potency [6]

CC1=CC(=O)CC(C)(C)C1(O)CCC(C)O (configuration not stated)
inactive: Potency [1] | Potency [2] | Potency [3] | Potency [4] | Potency [5] | Potency [6]

O=C(O)Cc1nn(Cc2nc3cc(C(F)(F)F)ccc3s2)c(=O)c2nccnc12
inactive: Potency [1] | Potency [2] | Potency [3] | Potency [4] | Potency [5] | Potency [6]

COc1cc([C@H]2OC[C@]3(OC(C)=O)[C@@H](c4ccc(O[C@@H]5O[C@H](CO)[C@@H](O)[C@H](O)[C@H]5O)c(OC)c4)OC[C@H]23)ccc1O
inactive: Potency [1] | Potency [2] | Potency [3] | Potency [4] | Potency [5] | Potency [6]

Cc1cc(O)cc(Oc2cc(C)c(C(=O)O)c(O)c2)c1
inactive: Potency [1] | Potency [2] | Potency [3] | Potency [4] | Potency [5] | Potency [6]

C/C(=C\CO)CC/C=C(\C)C(=O)O[C@H]1[C@H](OC2OC=C(C(=O)O)C3CCC(C)(O)C23)O[C@H](CO)[C@@H](O)[C@@H]1O (some centres not stated)
inactive: Potency [1] | Potency [2] | Potency [3] | Potency [4] | Potency [5] | Potency [6]
